The values below come from PubChem BioAssay AID463173 (ICCB-Longwood Screening Facility, Harvard Medical School, 2010).

In all, about 52,000 compounds went through this assay and about 4,300 (8.3%) were called active. Cut-off read from the data, not from the text of the source: active = survival mostly below about 52% (no sharp cut-off); inactive = mostly above about 56%. Only a selection was taken, and actives are over-represented in it overall.

The test system of the assay is DeltatarO mutant. The assay can be described thus: growth inhibition of S. aureus wild type versus tarO mutant, primary screen, teichoic acid synthesis inhibitors, RN4220, OD600 (AID 463173). The note with it: OD600, 18 h, active compounds read low, screened at 18.75 µg/mL (by protocol).
Take `Fc1ccc(-c2noc3ncnc(NCc4ccc(Cl)cc4)c23)cc1`: the survival is 84% (inactive). `CCOc1ccc(N2CC(NC(=O)c3ccc(Cl)cc3)CC2=O)cc1` (stereo not drawn): the survival was 73% (inactive). Next, `COc1ccc(NC(=O)C(Cc2ccccc2)n2cccc2)c(OC)c1` (stereo not drawn): 67% (inactive); `Clc1ccccc1Cn1c(-c2cccs2)nc2ccccc21`: 11% (active).

As to `CCC(=O)OC1=C(C(C)=O)N(Cc2ccccc2)S(=O)(=O)c2ccccc21`, the survival was 62% (inactive).

As to `O=c1c2oc3ccccc3c2n(Cc2ccc(Cl)cc2)c(=O)n1Cc1ccccc1`, the survival was 108% (inactive). For `COc1ccc(OC)c(-n2c(=O)[nH]c3cc(C(=O)NCCc4ccc(OC)c(OC)c4)ccc3c2=O)c1` the value was 76% (inactive).

On to `CCOC(=O)c1ccc(OC(=O)c2cn(-c3cccc(OC)c3)c(=O)c3ccccc23)cc1`, for which the survival is 85% (inactive). For `Cc1nn(CC(=O)Nc2ccccc2C(F)(F)F)c(=O)c2cccn12` the value was 93% (inactive). For `CCc1ccc(OC(C)c2nc(-c3ccc(-n4cccc4)cc3)no2)cc1` (stereo not drawn) the value was 48% (inactive); for `COc1ccccc1NC(=O)c1oc2ccccc2c1NC(=O)C1CCCCC1`, 43% (active). On to `Cc1c(NC(=O)c2nc3ccccc3nc2N2CCCCC2)cccc1[N+](=O)[O-]`, for which the survival was 100% (inactive). Next, `Cc1ccc(OCCn2c(COc3ccc(Cl)cc3)nc3ccccc32)cc1`: 65% (inactive). With `Cc1cc(C)c(NC(=O)CN(c2ccccc2)S(=O)(=O)N(C)C)c(C)c1`, the survival was 66% (inactive). As to `CCCCN(CC)CCNC(=O)Cn1cc2c(n1)-c1c(oc(C(=O)N3CCCC3)c1C)CC2`, the survival is 85% (inactive). As for `CCOC(=O)c1oc2c(c1C)/C(=N/OC(=O)c1ccccc1Cl)CCC2`, the survival is 69% (inactive).

For the compound `O=C(O)C1C(c2ccccc2)C(C(=O)N2CCCCC2)C1c1ccccc1` (stereo not drawn), the survival is 101% (inactive). Consider `CCCOc1cccc(C(=O)N(Cc2cc(OC)c(OC)c(OC)c2)C2CCS(=O)(=O)C2)c1` (stereo not drawn), for which the survival was 43% (active). As to `CCN(C(=O)c1sc2cc(OC)ccc2c1Cl)c1ccccc1`, the survival is 0% (active).

With `CC(C)c1ccc(NC(=O)c2cccc3c2C(=O)N(C2CCCCC2)C3)cc1`, the survival was -10% (active). `COC(=O)c1cc2sccc2n1CC(=O)Nc1ccc(OC)c(OC)c1`: the survival is 86% (inactive).

Take `CC(=O)N1CCCC1c1nc2ccccc2n1Cc1ccccc1F` (stereo not drawn): the survival is 61% (inactive). Take `CC(NC(=O)c1ccc2c(c1)N(Cc1ccc(Cl)cc1)C(=O)c1ccccc1S2=O)c1ccccc1` (stereo not drawn): the survival is 73% (inactive). For `Cc1cc(F)ccc1NC(=O)Cn1nc(N2CCN(c3ccccc3)CC2)ccc1=O` the value was 80% (inactive); for `Cc1ccc2c(=O)cc(C(=O)Nc3nnc(C)s3)oc2c1`, 76% (inactive). For the compound `CCCc1nc2ccccc2n2c(-c3cccc(C)c3)c3c(=O)n(C)c(=O)n(C)c3c12`, the survival was 67% (inactive). Turning to `COc1cc(OC)cc(C(=O)Nc2ccc3nc(N4CCCCC4)cc(C)c3c2)c1`, the survival is 31% (active). In the case of `Cc1ccc2c(CC(=O)Nc3cccc(Cl)c3C)coc2c1`, the survival is 100% (inactive). Take `Cc1ccn2c(Nc3ccc4c(c3)OCO4)c(-c3ccc(C)o3)nc2c1`: the survival is 81% (inactive). As to `CCOc1ccc(C(=O)Nc2ccc(OCc3cc(=O)n4cccc(C)c4n3)cc2)cc1`, the survival was 55% (inactive). Turning to `Cc1ccc(NS(=O)(=O)c2ccc3nc(-c4ccccc4)[nH]c3c2)c(Br)c1`, the survival is 79% (inactive). On to `CCc1ccc(OCC(=O)Nc2cc3oc4ccccc4c3cc2OC)c(Br)c1`, for which the survival was 123% (inactive).

Regarding `Cc1oc2ncnc(N3CCOCC3)c2c1C(=O)N1CCN(c2cccc(C(F)(F)F)c2)CC1`, the survival was -5% (active). Regarding `O=C(CN1C(=O)COc2ccc(S(=O)(=O)N3CCCCC3)cc21)NCc1ccc(Cl)cc1`, the survival is 64% (inactive). Next, `Cc1cccc(-n2ncc3c(N4CCCCCC4)ncnc32)c1`: 92% (inactive); `CC(C)NS(=O)(=O)c1cccs1`: 65% (inactive); `COc1ccc(-c2c3c(=O)n(C)c(=O)n(C)c3c3n2-c2ccccc2NC3c2ccco2)cc1` (stereo not drawn): 50% (inactive). `Cc1ccc2nc(NC(=O)CSc3nccn3Cc3ccc(Cl)cc3)sc2c1`: the survival was 96% (inactive). Consider `COC(=O)c1cccc(CN2C(=O)SC(Nc3ccc(C)cc3)C2=O)c1` (stereo not drawn), for which the survival was 50% (inactive). As to `COc1ccc(-c2nn[nH]n2)cc1`, the survival is 105% (inactive). For the compound `COc1ccc(-c2nc3sc(CCNS(=O)(=O)c4c(C)cc(C)cc4C)c(C)n3n2)cc1`, the survival is -1% (active). Take `COc1ccc(Cn2c(=O)c3oc4ccccc4c3n(Cc3cccc(C)c3)c2=O)cc1`: the survival was 64% (inactive). With `CC1=C(c2ccc(Cl)cc2)S(=O)(=O)N=C1N1CCC(C(=O)NCCc2ccco2)CC1`, the survival is 81% (inactive). For the compound `O=C(CN1C(=O)CCc2cc(S(=O)(=O)N3CCOCC3)ccc21)NCc1ccc(F)cc1`, the survival was 93% (inactive). Turning to `CCOc1ccc(C(=O)Nc2c(C(=O)Nc3ccccc3OC)oc3ccccc23)cc1OCC`, the survival was 65% (inactive). Turning to `Cc1scc(CN2CCN(c3ccccc3F)CC2)c1C`, the survival was 64% (inactive). On to `Cc1cc(C)cc(NS(=O)(=O)c2ccc3c(c2)NC(=O)C(C)S3)c1` (stereo not drawn), for which the survival was 11% (active).

With `CCCCCn1c(-c2cccc(C)c2)nc2ccccc21`, the survival was -2% (active).

Regarding `O=S(=O)(c1ccccc1)N1CCC(O)(c2ccccc2)C2CCCCC21` (stereo not drawn), the survival was 73% (inactive). With `Oc1c(C(c2ccccc2Cl)N2CCOCC2)sc2nc(-c3ccco3)nn12` (stereo not drawn), the survival is 0% (active). `O=C(NCc1ccccc1)C1CCN(S(=O)(=O)Cc2ccccc2)CC1`: the survival is 98% (inactive). For `CC(C)CNc1ncnc2onc(-c3ccc(Cl)cc3)c12`, the survival is 71% (inactive).

On to `CCOc1ccccc1NC(=O)c1c(NC(=O)c2ccccc2C)sc2c1CCC(C)C2` (stereo not drawn), for which the survival was 65% (inactive).

Take `COc1ccc(-c2nc(C)c(CCNC(=O)c3cc(OC)c(OC)c(OC)c3)s2)cc1OC`: the survival is 64% (inactive). For `CCOc1ccc(CNC(=O)c2sc3nc(C)cc(C)c3c2-n2cccc2)cc1`, the survival was 75% (inactive). As for `COCCNC(=O)CSc1nc2cc3c(cc2c(=O)n1CCCC(=O)NCc1ccc(OC)cc1)OCO3`, the survival was 84% (inactive). With `COc1ccc(NC(=O)c2ccco2)cc1NC(=O)c1cc(Cl)ccc1OC`, the survival was 49% (inactive). Take `COc1ccc(-c2noc(CSc3nc4ccccc4[nH]3)n2)cc1`: the survival was 51% (inactive).
